Measurements taken from PubChem BioAssay (EPA / NIEHS).
Several values for one entry are separate records, joined by “and”; a condition that tells them apart may be missing. Identical values can stand only once. Inconclusive results are not listed. Some compounds were tested as several samples or in several runs, with calls that do not always agree. Activity calls are given as the source filed them. The calls were made as follows, unless noted: active = hit-call score of the fitted dose curve at least 0.9, where 1 is the maximum; inactive = score below 0.9.

Legend:
[1] = ATG_PBREM_CIS: Attagene CIS-FACTORIAL HepG2 Assay for human Phenobarbital-responsive Enhancer Module (PBREM) (AID 2282955); conditions: HepG2 PBREM cis-reporter, Attagene multiplexed transcription; actives raise or lower the signal
In short: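 Endogenous transcription factors in human liver HepG2 cells drive a PBREM cis-element reporter, whose transcript level after 24 h treatment is quantified by RT-PCR with capillary electrophoresis; activity fitted in both directions against DMSO.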

[2] = ATG_PXRE_CIS: Attagene CIS-FACTORIAL HepG2 Assay for human Pregnane X Receptor Element (PXRE) (AID 2282957); conditions: HepG2 Attagene CIS-FACTORIAL PXRE reporter, mRNA; actives raise or lower the signal
In short: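 Transiently transfected HepG2 cells were dosed and incubated for 24 h. RNA was then isolated, DNase-treated, reverse-transcribed and reporter sequences amplified. Labeled, HpaI-digested fragments were quantified by capillary electrophoresis against DMSO.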

[3] = ATG_PPRE_CIS: Attagene CIS-FACTORIAL HepG2 Assay for human Peroxisome Proliferator-activated Response Element (PPRE) (AID 2282958); conditions: HepG2 PPRE cis-element reporter, Attagene transcription factor profiling; actives raise or lower the signal
In short: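 HepG2, transient MRTU transfection (cis promoter elements, endogenous TFs). 24 h dosing. RNA → oligo(dT) RT → PCR → 6-FAM primer extension → HpaI digest → CE. Bidirectional fit vs DMSO.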

[4] = ATG_RORE_CIS: Attagene CIS-FACTORIAL HepG2 Assay for human RAR-related Orphan Receptor Element (RORE) (AID 2282959); conditions: HepG2 Attagene cis-factorial RORE reporter, mRNA; actives raise or lower the signal
In short: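 Transient MRTU transfection of human HepG2 liver cells (FuGene 6); 24 h compound exposure; TriZol RNA, oligo(dT) RT, PCR, FAM labeling, HpaI cut, CE fragment analysis. DMSO = negative control/baseline.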

[5] = ATG_Sox_CIS: Attagene CIS-FACTORIAL HepG2 Assay for human SRY-box transcription factor (SOX) (AID 2282960); conditions: HepG2 Attagene cis-factorial SOX reporter, mRNA; actives raise or lower the signal
In short: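 Endogenous factor activity in human liver HepG2 cells carrying transfected cis-regulated reporter units. RNA taken 24 h post-dose, reverse-transcribed, PCR-amplified and sized by capillary electrophoresis. Gain or loss of signal fitted relative to DMSO.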

[6] = biological target: Transcription factor Sp1 (Homo sapiens) (UniProt P08047); test: ATG_Sp1_CIS: Attagene CIS-FACTORIAL HepG2 Assay for human Specificity Protein 1 (Sp1) (AID 2282961); conditions: HepG2 Sp1 cis-reporter transcription, actives raise or lower the signal
Chain of Transcription factor Sp1 (Homo sapiens) (P08047 whole entry, looked up): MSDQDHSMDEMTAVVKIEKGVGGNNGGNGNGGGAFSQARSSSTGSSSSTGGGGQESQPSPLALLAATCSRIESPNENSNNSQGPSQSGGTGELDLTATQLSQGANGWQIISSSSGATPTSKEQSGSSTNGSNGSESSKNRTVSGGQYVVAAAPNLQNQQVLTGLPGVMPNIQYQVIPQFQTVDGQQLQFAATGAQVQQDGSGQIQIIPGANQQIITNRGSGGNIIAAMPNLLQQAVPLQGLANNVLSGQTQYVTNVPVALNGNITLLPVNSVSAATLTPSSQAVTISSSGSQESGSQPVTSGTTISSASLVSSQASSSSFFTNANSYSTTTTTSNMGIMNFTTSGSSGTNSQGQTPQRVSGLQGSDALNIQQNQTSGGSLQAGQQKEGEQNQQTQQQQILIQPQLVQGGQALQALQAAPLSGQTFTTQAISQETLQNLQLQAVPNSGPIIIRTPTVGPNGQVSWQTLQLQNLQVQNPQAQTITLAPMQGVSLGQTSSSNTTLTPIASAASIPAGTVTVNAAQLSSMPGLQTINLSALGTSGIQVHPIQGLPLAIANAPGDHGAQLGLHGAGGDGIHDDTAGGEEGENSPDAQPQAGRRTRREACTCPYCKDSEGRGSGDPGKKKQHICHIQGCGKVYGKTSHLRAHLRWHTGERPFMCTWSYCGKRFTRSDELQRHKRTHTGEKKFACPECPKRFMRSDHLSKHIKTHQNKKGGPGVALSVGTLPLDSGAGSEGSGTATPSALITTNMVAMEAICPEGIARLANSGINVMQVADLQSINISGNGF
In short: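 Transient MRTU-transfected HepG2, 24 h compound exposure. Total RNA → oligo(dT) RT → PCR of reporter → 6-FAM primer extension → HpaI digest → CE. Endpoint fitted both directions vs DMSO.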

[7] = ATG_SREBP_CIS: Attagene CIS-FACTORIAL HepG2 Assay for human Sterol Regulatory Element Binding (SREBP) (AID 2282962); conditions: HepG2 Attagene cis-factorial SREBP reporter, mRNA; actives raise or lower the signal
In short: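 Transfected HepG2 (cis-regulated reporter library, endogenous TFs) → compound 24 h → total RNA → oligo(dT) RT → reporter-specific PCR → FAM primer extension, HpaI cut → CE fluorescence. Fit bidirectional vs DMSO.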

[8] = biological target: Signal transducer and activator of transcription 3 (Homo sapiens) (UniProt P40763); test: ATG_STAT3_CIS: Attagene CIS-FACTORIAL HepG2 Assay for human Signal Transducer and Activator of Transcription 3 (STAT3) (AID 2282963); conditions: HepG2, Attagene cis-factorial STAT3 reporter transcription; actives raise or lower the signal
Chain of Signal transducer and activator of transcription 3 (Homo sapiens) (P40763 whole entry, looked up): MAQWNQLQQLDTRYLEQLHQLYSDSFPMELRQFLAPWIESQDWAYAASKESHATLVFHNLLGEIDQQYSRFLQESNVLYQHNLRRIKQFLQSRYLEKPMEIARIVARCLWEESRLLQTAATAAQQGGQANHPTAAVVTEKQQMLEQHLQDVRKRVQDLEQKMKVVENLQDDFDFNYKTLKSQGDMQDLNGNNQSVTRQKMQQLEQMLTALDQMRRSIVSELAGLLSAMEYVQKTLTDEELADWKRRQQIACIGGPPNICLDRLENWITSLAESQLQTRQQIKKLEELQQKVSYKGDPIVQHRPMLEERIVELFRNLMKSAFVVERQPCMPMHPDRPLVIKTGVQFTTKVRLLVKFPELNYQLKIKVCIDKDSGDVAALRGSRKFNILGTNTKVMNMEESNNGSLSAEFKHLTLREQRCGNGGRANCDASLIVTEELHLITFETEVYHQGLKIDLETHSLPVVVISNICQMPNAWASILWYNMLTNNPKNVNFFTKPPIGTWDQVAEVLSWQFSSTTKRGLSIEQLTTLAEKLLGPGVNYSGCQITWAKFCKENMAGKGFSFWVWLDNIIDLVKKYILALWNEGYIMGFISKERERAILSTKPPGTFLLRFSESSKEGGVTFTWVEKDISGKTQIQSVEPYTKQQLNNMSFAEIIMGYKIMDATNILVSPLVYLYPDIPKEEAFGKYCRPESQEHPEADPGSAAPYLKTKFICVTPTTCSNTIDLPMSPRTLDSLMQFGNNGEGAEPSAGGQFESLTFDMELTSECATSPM
In short: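 HepG2 cells transiently transfected with multiple cis-element-driven reporter units report endogenous transcription factor activity. After 24 h compound exposure, reporter mRNA is measured by RT-PCR, 6-FAM labelling, HpaI digestion and capillary electrophoresis. Fitted bidirectionally versus DMSO.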

[9] = ATG_TA_CIS: Attagene CIS-FACTORIAL HepG2 Assay for human TA Basal Promoter (AID 2282964); conditions: HepG2 Attagene CIS-factorial TA basal promoter reporter; actives raise or lower the signal
In short: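 Transient MRTU transfection of HepG2 preceded 24 h compound exposure. Reporter mRNA levels were then read by RT-PCR with capillary electrophoresis, and this background-control endpoint was fitted bidirectionally to DMSO.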

[10] = ATG_TCF_b_cat_CIS: Attagene CIS-FACTORIAL HepG2 Assay for human T-Cell-Factor with beta-catenin (TCF/b-cat) (AID 2282965); conditions: HepG2 TCF/beta-catenin cis-reporter transcription, actives raise or lower the signal
In short: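 HepG2 cells transiently transfected with cis-promoter-driven multiplexed reporter units; reporter mRNA measured 24 h after dosing by RT-PCR, FAM labelling, HpaI digestion and capillary electrophoresis. Bidirectional fitting relative to DMSO baseline.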

[11] = ATG_TAL_CIS: Attagene CIS-FACTORIAL HepG2 Assay for human TAL Basal Promoter (AID 2282966); conditions: HepG2 Attagene cis-factorial TAL promoter reporter; actives raise or lower the signal;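 also: background control endpoint measuring basal TAL promoter reporter mRNA not a specific factor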
In short: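 Readout: reporter mRNA, fluorescence by CE. System: HepG2, transient multi-reporter transfection, endogenous TF activity. Exposure: 24 h. Analysis: bidirectional, DMSO-normalized; background control.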

[12] = ATG_TGFb_CIS: Attagene CIS-FACTORIAL HepG2 Assay for human Transforming Growth Factor (TGF) (AID 2282967); conditions: HepG2 Attagene CIS TGFb reporter, mRNA transcription; actives raise or lower the signal
In short: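 After a 24-hour incubation with compound, transfected HepG2 cells were lysed for RNA; reporter cDNA was amplified, fluorescently end-labeled and separated by CE. DMSO served as baseline for bidirectional fits.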

[13] = ATG_VDRE_CIS: Attagene CIS-FACTORIAL HepG2 Assay for human Vitamin D Receptor Element (VDRE) (AID 2282968); conditions: HepG2 VDRE cis-reporter transcription, actives raise or lower the signal
In short: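 Transiently transfected HepG2 cells carrying cis-regulated reporter transcription units were exposed for 24 h. Reporter mRNA was measured by RT-PCR with fluorescent labelling and capillary electrophoresis, and fitted in both directions against DMSO.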

[14] = biological target: Nuclear receptor subfamily 1 group I member 3 (Homo sapiens) (UniProt Q14994); test: ATG_CAR_TRANS: Attagene TRANS-FACTORIAL HepG2 Assay for human Constitutive Androstane Receptor (CAR) (AID 2282969; active = hit-call score of the fitted dose curve at least 0.9, where 1 is the maximum;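 also: activators raise reporter mRNA above DMSO so AC50 marks induction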); conditions: HepG2 Attagene TRANS-FACTORIAL CAR reporter
Chain of Nuclear receptor subfamily 1 group I member 3 (Homo sapiens) (Q14994 whole entry, looked up, the tested form may be a part): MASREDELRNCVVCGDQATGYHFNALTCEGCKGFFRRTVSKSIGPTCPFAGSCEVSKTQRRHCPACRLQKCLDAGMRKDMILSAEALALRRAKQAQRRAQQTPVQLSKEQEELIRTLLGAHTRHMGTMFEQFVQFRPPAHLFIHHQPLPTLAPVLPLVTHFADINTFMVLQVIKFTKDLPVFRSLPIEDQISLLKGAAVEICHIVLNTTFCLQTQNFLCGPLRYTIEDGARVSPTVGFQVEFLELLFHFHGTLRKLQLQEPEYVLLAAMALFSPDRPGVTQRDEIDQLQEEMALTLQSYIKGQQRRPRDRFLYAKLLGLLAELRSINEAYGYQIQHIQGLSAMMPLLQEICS
In short: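 HepG2 cells transiently transfected with GAL4-UAS reporter units; TRANS format reads activity of exogenous chimeric NR-Gal4 protein. After 24 h dosing, reporter mRNA quantified by RT-PCR, 6-FAM labelling and capillary electrophoresis; gain of signal fitted against DMSO.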

[15] = biological target: X-box-binding protein 1 (Homo sapiens) (UniProt P17861); test: ATG_Xbp1_CIS: Attagene CIS-FACTORIAL HepG2 Assay for human X-box Binding Protein 1 (XBP1) (AID 2282972); conditions: HepG2 XBP1 cis-element reporter, Attagene multiplex; actives raise or lower the signal
Chain of X-box-binding protein 1 (Homo sapiens) (P17861 whole entry, looked up): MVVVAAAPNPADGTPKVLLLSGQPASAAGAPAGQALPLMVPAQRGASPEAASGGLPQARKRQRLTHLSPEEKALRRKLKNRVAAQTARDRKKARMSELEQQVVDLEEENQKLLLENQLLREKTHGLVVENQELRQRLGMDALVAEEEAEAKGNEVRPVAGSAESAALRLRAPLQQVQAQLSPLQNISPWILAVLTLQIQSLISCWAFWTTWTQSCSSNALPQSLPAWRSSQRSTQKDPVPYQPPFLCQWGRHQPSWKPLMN
In short: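 HepG2, transient MRTU transfection (cis-promoter driven), 24 h compound exposure. Total RNA → oligo(dT) RT → PCR → 6-FAM labeling → HpaI cut → CE. Bidirectional fit vs DMSO.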

[16] = ATG_M_19_TRANS: Attagene TRANS-FACTORIAL HepG2 Assay for M19 Transcription Factor (Internal Marker) (AID 2282974; active = hit-call score of the fitted dose curve at least 0.9, where 1 is the maximum); conditions: HepG2 Attagene TRANS-FACTORIAL M19 internal marker reporter
In short: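 Fluorescence of 6-FAM-labelled reporter cDNA fragments, separated by capillary electrophoresis, served as the readout. These derived from HepG2 cells carrying transfected GAL4-UAS reporter units after 24 h dosing, with DMSO as negative control.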

[17] = ATG_GAL4_TRANS: Attagene TRANS-FACTORIAL HepG2 Assay for GAL4 (Internal Marker) (AID 2282976; active = hit-call score of the fitted dose curve at least 0.9, where 1 is the maximum); conditions: HepG2 Attagene TRANS GAL4 internal marker reporter
In short: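 Fluorescence from capillary electrophoresis of labelled RT-PCR products quantifies reporter mRNA induction after 24 h dosing of HepG2 cells carrying transfected GAL4-UAS reporter transcription units. Vehicle DMSO serves as baseline.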

[18] = biological target: Glucocorticoid receptor (Homo sapiens) (UniProt P04150); test: ATG_GR_TRANS: Attagene TRANS-FACTORIAL HepG2 Assay for human Glucocorticoid Receptor (GR) (AID 2282978; active = hit-call score of the fitted dose curve at least 0.9, where 1 is the maximum;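 also: activators score as hits since higher reporter transcript over DMSO is fitted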); conditions: HepG2 Attagene TRANS GR reporter, mRNA transcription
Chain of Glucocorticoid receptor (Homo sapiens) (P04150 whole entry, looked up, the tested form may be a part): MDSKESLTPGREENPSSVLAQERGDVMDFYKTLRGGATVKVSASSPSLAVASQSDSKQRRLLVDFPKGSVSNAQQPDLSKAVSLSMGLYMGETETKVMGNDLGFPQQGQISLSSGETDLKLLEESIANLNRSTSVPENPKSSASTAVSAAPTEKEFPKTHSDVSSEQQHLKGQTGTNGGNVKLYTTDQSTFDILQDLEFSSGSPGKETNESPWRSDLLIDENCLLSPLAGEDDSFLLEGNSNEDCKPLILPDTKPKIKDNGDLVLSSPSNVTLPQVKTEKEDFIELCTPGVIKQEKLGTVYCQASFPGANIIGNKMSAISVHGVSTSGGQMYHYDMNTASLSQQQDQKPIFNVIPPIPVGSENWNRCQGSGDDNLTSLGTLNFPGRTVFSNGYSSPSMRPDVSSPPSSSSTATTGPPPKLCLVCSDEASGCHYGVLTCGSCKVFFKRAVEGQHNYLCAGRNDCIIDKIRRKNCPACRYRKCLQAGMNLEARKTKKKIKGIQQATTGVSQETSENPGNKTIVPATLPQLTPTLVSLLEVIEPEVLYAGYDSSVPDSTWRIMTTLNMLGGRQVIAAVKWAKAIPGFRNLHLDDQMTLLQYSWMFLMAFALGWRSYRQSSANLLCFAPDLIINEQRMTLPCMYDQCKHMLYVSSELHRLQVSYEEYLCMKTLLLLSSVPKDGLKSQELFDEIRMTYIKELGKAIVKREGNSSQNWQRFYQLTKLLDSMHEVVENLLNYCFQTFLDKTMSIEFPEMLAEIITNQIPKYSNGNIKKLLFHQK
In short: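 Fluorescent capillary-electrophoresis quantitation of reporter mRNA is the readout, taken 24 h after dosing human HepG2 cells carrying transiently transfected GAL4-UAS reporter units activated by chimeric NR-GAL4 fusions; activity scored as induction over DMSO.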

[19] = biological target: Paired box protein Pax-6 (Homo sapiens) (UniProt P26367); test: ATG_Pax6_CIS: Attagene CIS-FACTORIAL HepG2 Assay for human Paired Box 6 (PAX6) (AID 2282956); conditions: HepG2 CIS-FACTORIAL PAX6 reporter transcription, RNA readout; actives raise or lower the signal
Chain of Paired box protein Pax-6 (Homo sapiens) (P26367 whole entry, looked up): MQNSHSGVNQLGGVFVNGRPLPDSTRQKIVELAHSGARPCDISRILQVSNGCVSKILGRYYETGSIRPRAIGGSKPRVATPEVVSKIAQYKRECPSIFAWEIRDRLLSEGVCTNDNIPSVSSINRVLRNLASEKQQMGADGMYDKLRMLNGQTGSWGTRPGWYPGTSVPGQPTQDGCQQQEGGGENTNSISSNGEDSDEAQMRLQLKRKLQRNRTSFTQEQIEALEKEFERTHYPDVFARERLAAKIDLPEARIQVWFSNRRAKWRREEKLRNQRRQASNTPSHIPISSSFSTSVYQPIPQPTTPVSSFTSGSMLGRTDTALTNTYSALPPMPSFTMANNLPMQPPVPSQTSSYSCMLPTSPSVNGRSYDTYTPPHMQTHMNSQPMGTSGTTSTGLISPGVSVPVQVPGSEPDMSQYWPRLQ
In short: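 Transient MRTU transfection of HepG2 → compound exposure 24 h → TriZol RNA, oligo(dT) RT → PCR, 6-FAM primer extension, HpaI cut → capillary electrophoresis; activity fitted both directions against DMSO.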

[20] = biological target: Estrogen receptor (Homo sapiens) (UniProt P03372); test: ATG_ERa_TRANS: Attagene TRANS-FACTORIAL HepG2 Assay for human Estrogen Receptor alpha (ERa) (AID 2282970; active = hit-call score of the fitted dose curve at least 0.9, where 1 is the maximum); conditions: HepG2 Attagene TRANS ERa GAL4 reporter, mRNA
Chain of Estrogen receptor (Homo sapiens) (P03372 whole entry, looked up, the tested form may be a part): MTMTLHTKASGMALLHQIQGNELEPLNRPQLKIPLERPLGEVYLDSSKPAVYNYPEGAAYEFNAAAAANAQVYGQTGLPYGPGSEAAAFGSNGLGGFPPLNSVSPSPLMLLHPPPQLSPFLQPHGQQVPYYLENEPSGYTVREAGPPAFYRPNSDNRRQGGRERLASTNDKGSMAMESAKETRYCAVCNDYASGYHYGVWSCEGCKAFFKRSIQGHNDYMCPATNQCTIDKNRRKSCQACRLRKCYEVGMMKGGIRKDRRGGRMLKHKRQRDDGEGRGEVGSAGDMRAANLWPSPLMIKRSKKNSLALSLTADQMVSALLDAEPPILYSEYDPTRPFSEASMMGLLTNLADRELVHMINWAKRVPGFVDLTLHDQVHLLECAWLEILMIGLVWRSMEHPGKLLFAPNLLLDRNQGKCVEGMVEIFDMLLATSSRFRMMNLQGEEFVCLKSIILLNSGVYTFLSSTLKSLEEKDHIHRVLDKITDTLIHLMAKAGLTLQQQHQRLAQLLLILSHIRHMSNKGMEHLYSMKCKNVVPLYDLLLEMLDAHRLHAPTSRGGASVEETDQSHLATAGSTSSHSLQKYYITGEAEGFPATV
In short: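 Transactivation via ERa-Gal4 chimera in HepG2; 24 hour incubation; reporter mRNA detected by fluorescence RT-PCR and capillary electrophoresis.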

Measured: AC50

CON(C)C(=O)Nc1ccc(Cl)c(Cl)c1
active: [1] 31.9 µM and 27.2 µM | [2] 26.7 µM [middle of 4 runs] | [3] 69.6 µM | [13] 28.7 µM and 35.7 µM and 23.4 µM
inactive: [1] | [3] | [4] | [5] | [6] | [7] | [8] | [9] | [10] | [11] | [12] | [13] | [14] | [15] | [16] | [17] | [18]

COc1nc(C)nc(NC(=O)NS(=O)(=O)c2ccccc2Cl)n1
inactive: [1] | [2] | [4] | [6] | [7] | [8] | [9] | [10] | [11] | [12] | [13] | [14] | [15] | [16]
active: [2] 31.3 µM

CCOC(=O)CC(SP(=S)(OC)OC)C(=O)OCC (stereo not given)
active: [19] 100 µM | [2] 2.27 µM and 12.2 µM | [3] 83.1 µM and 32.5 µM | [4] 150 µM | [11] 0.00921 µM | [13] 20.2 µM and 29.4 µM | [20] 68 µM and 32.4 µM | [15] 100 µM
inactive: [1] | [19] | [4] | [6] | [7] | [9] | [10] | [11] | [12] | [14] | [15] | [16] | [18]

CCCN(CCC)c1c([N+](=O)[O-])cc(S(N)(=O)=O)cc1[N+](=O)[O-]
active: [1] 2.2 µM | [2] 302 nM and 134 nM and 567 nM | [13] 915 nM and 1.14 µM
inactive: [1] | [3] | [4] | [6] | [7] | [9] | [10] | [11] | [12] | [13] | [14] | [20] | [15] | [16] | [17] | [18]

CCCC1COC(Cn2cncn2)(c2ccc(Cl)cc2Cl)O1 (stereo not given)
active: [1] 50 µM | [2] 4.09 µM and 85 µM | [7] 15.9 µM | [9] 50 µM | [13] 7.99 µM
inactive: [1] | [3] | [4] | [6] | [7] | [9] | [10] | [11] | [12] | [13] | [14] | [15] | [16] | [17] | [18]

CCON=C(CC)C1=C(O)CC(c2c(C)cc(C)cc2C)CC1=O (stereo not given)
inactive: [1] | [19] | [3] | [4] | [5] | [6] | [7] | [9] | [10] | [11] | [12] | [13] | [15]
active: [2] 34.9 µM
